# From PubChem BioAssay AID588342 (National Center for Advancing Translational Sciences (NCATS), 2011)
# About 25,000 (6.9%) of roughly 360,000 compounds were called active. Entries that show only a call come without a potency. Roughly 9% stayed inconclusive and do not appear here. Calls follow the shape of the dose curve; as a rule, active = well fitted inhibition curve with a large enough effect; inconclusive = small, poorly fitted or top-dose-only effect; inactive = flat fitted curve, though single readings scatter. This excerpt belongs to a sample that is enriched for actives.
# Biological target: Luciferin 4-monooxygenase (Photinus pyralis) (UniProt P08659)
# Assay: qHTS profiling assay for firefly luciferase inhibitor/activator using purifed enzyme and Km concentrations of substrates (counterscreen for miR-21 project); also: nearly all actives have a fitted effect of over 55% in size
# Details: purified FLuc, luminescence inhibition; series mostly up to 57.5 µM
# Outline: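 Purified P. pyralis luciferase, 10 nM final, with Km-level 10 uM D-luciferin and 10 uM ATP in 50 mM Tris acetate pH 7.5, 10 mM Mg acetate, 0.01% Tween-20, 0.05% BSA; 6-point qHTS titration about 60 µM downward; luminescence read.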
# Potency is read from the fitted curve at half-maximal effect.
# Luciferin 4-monooxygenase (Photinus pyralis), sequence (P08659 whole entry, looked up): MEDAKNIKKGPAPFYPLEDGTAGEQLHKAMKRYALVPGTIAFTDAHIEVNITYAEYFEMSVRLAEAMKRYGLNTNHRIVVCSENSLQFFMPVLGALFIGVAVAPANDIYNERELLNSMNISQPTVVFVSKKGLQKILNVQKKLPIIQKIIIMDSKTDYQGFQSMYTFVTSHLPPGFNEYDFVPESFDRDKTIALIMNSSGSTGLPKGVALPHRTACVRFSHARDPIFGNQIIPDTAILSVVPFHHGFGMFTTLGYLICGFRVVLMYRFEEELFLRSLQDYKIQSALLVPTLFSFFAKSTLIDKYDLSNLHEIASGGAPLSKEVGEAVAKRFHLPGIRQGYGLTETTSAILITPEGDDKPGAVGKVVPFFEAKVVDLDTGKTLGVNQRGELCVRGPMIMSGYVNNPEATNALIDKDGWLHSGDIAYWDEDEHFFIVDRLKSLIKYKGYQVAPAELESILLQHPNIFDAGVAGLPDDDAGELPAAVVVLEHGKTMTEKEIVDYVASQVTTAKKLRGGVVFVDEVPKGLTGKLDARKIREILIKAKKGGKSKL
row,Structure (SMILES),Potency
1,CCCCCc1ccc(-c2ccc(C(=O)O)cc2)nc1,0.675 µM (active)
2,C=CCOc1ccc(/C=C2\SC(=S)N(CCC(=O)O)C2=O)cc1,1.69 µM (active)
3,O=C1C=C(c2cccc(Cl)c2O)C[C@@H](c2ccc(F)cc2)C1,inactive
4,O=c1c2ccccc2ncn1/N=C/c1ccccc1,1.69 µM (active)
5,COc1ccc(OCCCn2c(C)nc3cc(C)c(C)cc32)cc1,inactive
6,Cc1ccc(-c2cn3c(n2)sc2cc(C(=O)NCc4cccs4)ccc23)c(C)c1,inactive
7,COC(=O)CSc1nnc(NC(=O)CCc2ccccc2)s1,inactive
8,COc1ccc2[nH]c(C(=O)N/N=C/c3cc(OC)c(OC)c(OC)c3)cc2c1,12 µM (active)
9,Cc1ccccc1OCc1nnc(SCC(=O)N2c3ccccc3Sc3ccc(Cl)cc32)o1,inactive
10,COc1ccc(CCNC(=O)c2ccc(-n3c(C)cc4c3CCCC4)cc2)cc1OC,inactive
11,COc1cccc(C2C(C(=O)Nc3ccc(C)cc3C)=C(C)Nc3c(C(=O)Nc4ccccc4)cnn32)c1 (centres undefined),inactive
12,COc1ccc(NC(=O)Nc2ccc3nsnc3c2)cc1,6.75 µM (active)
13,COc1cc(Cl)c(C)cc1NC(=O)COC(=O)c1cc(SC)ccc1Cl,inactive
14,CCN(CC)c1ccc(C(=O)N/N=C/c2ccc(N3CCOCC3)cc2)cc1,inactive
15,COc1ccc(C(=O)NC(=S)NNC(=O)c2c(-c3ccccc3)noc2C)cc1,inactive
16,Clc1ccccc1CSc1nncn2c1cc1occc12,inactive
17,O=C(CSCc1cnn(-c2ccccc2)c1-n1cccc1)NCc1ccccc1Br,inactive
18,CCOc1cccc2cc(-c3cn4c(n3)sc3cc(C)ccc34)c(=O)oc12,0.426 µM (active)
19,CC(C)(c1ccccc1)c1ccc(OCCN2CCCC2)cc1,inactive
20,COC(=O)C1=C(C)N(c2ccc(Br)cc2)C(=O)/C1=C\c1ccco1,inactive
21,O=C(N/N=C/c1ccc([N+](=O)[O-])cc1)C(=O)N1CCCC1,inactive
22,O=C(COC(=O)CNC(=O)C1CCCCC1)NCc1ccccc1,inactive
23,O=C(c1ccc(S(=O)(=O)N2CCOCC2)cc1)N1CCN(c2ccccc2)CC1,inactive
24,CC(=O)c1cccc(NC(=O)[C@@H](NC(N)=O)C(C)C)c1,inactive
25,O=C(CCc1nc(CN2CCN(S(=O)(=O)c3ccc(F)cc3)CC2)no1)N1CCCCC1,inactive
26,O=C(Nc1cc(Cl)cc(Cl)c1)c1ccc2c(c1)N(Cc1cccc(Cl)c1)C(=O)c1ccccc1S2=O (centres undefined),inactive
27,COc1ccc(OC)c(NC(=O)c2cnn(-c3ccccc3Cl)c2NC(=O)c2ccco2)c1,inactive
28,Cc1ccc2oc3c(c(=O)c2c1)C(c1ccc(O)cc1)N(Cc1ccc2c(c1)OCO2)C3=O (centres undefined),inactive
29,Cc1cc(C)nc(Nc2n[nH]c(-c3ccccc3N)n2)n1,0.953 µM (active)
